{"source": "PubChem BioAssay"}
{"assay": "probe aEGFR binding to arrayed compounds – biochemical, biotinylated probe, 635/667 nm fluorescence, primary screen (AID 1097);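 also: probe is a biotinylated anti-EGFR antibody binding compounds printed on slides; score combines fluorescence near 667 nm and signal to noise of each spot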", "conditions": "small-molecule microarray, higher = more signal"}
{"smiles": "CC[C@@H]1C=C(C(=O)O)[C@H](c2ccc(C)cc2)N1S(=O)(=O)c1ccc(C)cc1", "composite z-score": -0.0557}
{"smiles": "COCC(=C=CC[C@@H](O)c1ccc(OCCO)cc1)C[C@@H](O)c1ccccn1", "composite z-score": 0.361}
{"smiles": "C=CCN1Cc2ccccc2[C@@H]2OC(c3ccc(OCCCO)cc3)=N[C@]2(CCS(=O)(=O)c2ccccc2)C1=O", "composite z-score": -0.0261}
{"smiles": "COc1cc(OC)c(C(O)C2C=CC3C(=O)NC(=O)C3N2Nc2ccccn2)cc1Br", "note": "(stereo unspecified)", "composite z-score": 0.131}
{"smiles": "COC(=O)[C@H](Cc1ccccc1)N[C@H](/C=C/C1CC1)[C@@H](O)Cc1ccccc1", "composite z-score": -0.178}
{"smiles": "O=C1C2C=CC(C(O)c3ccc4c(c3)OCO4)N(Nc3ccc([N+](=O)[O-])cc3)C2C(=O)N1c1ccccc1", "note": "(stereo unspecified)", "composite z-score": 0.006}
{"smiles": "CC(C)CNC(=O)[C@@]1(Cc2ccccc2I)c2ccccc2C(=O)N(Cc2ccccc2C(F)(F)F)[C@H]1c1ccc(CO)cc1", "composite z-score": -0.201}
{"smiles": "COc1cc2c(cc1O)C(c1cccs1)N(Cc1cccc(OC(F)(F)F)c1)CC2", "note": "(stereo unspecified)", "composite z-score": -0.139}
{"smiles": "C=C(/C(=C/C[C@H](OC(=O)c1ccncc1)c1ccc(OCCO)cc1)c1cc(C(=O)OC)ccc1OC)C(C)C", "composite z-score": 0.122}
{"smiles": "CC1CC/C=C\\[C@H]2OC34C=CCN(Cc5ccccc5)C(=O)[C@H]3N(C(C)CO)C(=O)[C@@H]4C2C(=O)O1", "note": "(stereo partly specified)", "composite z-score": -0.0916}
{"smiles": "CCOC(=O)C[C@H]1[C@H](OC(=O)c2ccc(-c3ccccc3)cc2)[C@@H](NC(=O)c2ccccc2)c2cc(OCCCO)ccc2N1C(=O)Cc1ccc(OC)cc1", "composite z-score": -0.21}
{"smiles": "COc1ccc(NN2C(C(O)c3ccc(N(C)C)cc3)C=CC3C(=O)N(C4CCCCC4)C(=O)C32)cc1", "note": "(stereo unspecified)", "composite z-score": 0.174}
{"smiles": "NC(=O)[C@@H]1[C@H]2C(=O)O[C@H](c3ccccc3)[C@H](c3ccccc3)N2[C@H](c2ccc(O)cc2)[C@@]12C(=O)Nc1ccc(C#CC3=CCCCC3)cc12", "composite z-score": -0.176}
{"smiles": "C=CCC(OC(C)=O)[C@@H]1[C@@H](N(Cc2ccc(-c3cccc(C(F)(F)F)c3)o2)C(=O)c2cccc3ccccc23)c2cc(OCCCO)ccc2N1C(=O)Cc1ccc2ccccc2c1", "note": "(stereo partly specified)", "composite z-score": -0.146}
{"smiles": "O=C1O[C@@H](c2ccccc2)[C@@H](c2ccccc2)N2[C@@H](c3ccccc3OCCO)[C@]3(C(=O)Nc4ccccc43)[C@@H](C(=O)O)[C@H]12", "composite z-score": -0.185}
{"smiles": "O=C1OCCC/C=C\\[C@H]2OC34C=CCN(c5ccc6ccccc6c5)C(=O)[C@H]3N(CCCCCO)C(=O)[C@@H]4C12", "note": "(stereo partly specified)", "composite z-score": -0.13}
{"smiles": "Cc1ccc(S[C@]2(C(=O)NCC(C)C)CC(=O)N(Cc3cc(C(F)(F)F)cc(C(F)(F)F)c3)[C@@H]2c2ccc(CO)cc2)cc1", "composite z-score": -0.073}
{"smiles": "COc1ccc([C@H]2C[C@H]3C(I)=C[C@@H]2C(=O)[C@]32CO2)cc1", "composite z-score": -0.135}
{"smiles": "C=CCNC(=O)[C@@H]1[C@H]2C(=O)O[C@H](c3ccccc3)[C@H](c3ccccc3)N2[C@H](c2ccc(OCCO)cc2)[C@@]12C(=O)N(C(=O)OCCOC)c1ccc(C#CCC(C(=O)OC)C(=O)OC)cc12", "composite z-score": 0.23}
{"smiles": "COc1ccc([Si](C)(C)[C@H]2[C@H](CCO)O[C@@]3(C(=O)N(Cc4ccccc4)c4ccc(N5CCCCC5=O)cc43)[C@@H]2C)cc1", "composite z-score": -0.123}
{"smiles": "C[N+](C)(C)CCCC[C@@H]1NC(=O)[C@@H]2C[C@H](C(=O)NCCCCCN)[C@H](c3ccc(O)cc3)N2C1=O", "composite z-score": 0.239}
{"smiles": "O=C1C2C=CC(C(O)c3ccc(-c4ccccc4)s3)N(Nc3ccccc3)C2C(=O)N1c1ccccc1", "note": "(stereo unspecified)", "composite z-score": -0.0565}
{"smiles": "COc1ccc(C(=O)Nc2cccc(CN3C(=O)[C@]4(O[C@H](CCn5cc(CCO)nn5)[C@@H]([Si](C)(C)c5ccc(OC)cc5)[C@@H]4C)c4ccccc43)c2)cc1", "composite z-score": 0.0848}
{"smiles": "COC(=O)[C@@]1(Cc2ccccc2)[C@H]2c3cc(C(=O)N4CCCC4)n(Cc4ccc(O)c(OC)c4)c3C[C@H]2CN1C(=O)c1ccccc1", "composite z-score": 0.249}
{"smiles": "O=C(NCCN1CCOCC1)[C@@H]1c2ccccc2C(=O)N(Cc2cc(C(F)(F)F)cc(C(F)(F)F)c2)[C@H]1c1ccc(CO)cc1", "composite z-score": -0.0744}
{"smiles": "O=C1C2C=CC(C(O)c3cc(C(F)(F)F)cc(C(F)(F)F)c3)N(Nc3ccccc3)C2C(=O)N1c1ccccc1", "note": "(stereo unspecified)", "composite z-score": -0.0536}
{"smiles": "O=C1OCC=C[C@H]2OC34C=CCN(CCN5CCOCC5)C(=O)[C@H]3N(CCO)C(=O)[C@@H]4[C@@H]12", "note": "(stereo partly specified)", "composite z-score": -0.139}
{"smiles": "CCCCCCc1nc(-c2ccc(-c3ccc(Cl)c(Cl)c3)o2)cc2c1[Si](C(C)C)(C(C)C)O[C@H]2c1ccccc1", "composite z-score": -0.249}
{"smiles": "O=C1C2C=CC(C(O)c3c(F)cccc3Cl)N(Nc3ccccc3F)C2C(=O)N1c1ccccc1", "note": "(stereo unspecified)", "composite z-score": 0.196}
{"smiles": "COc1ccc(C(O)C2C=CC3C(=O)N(C)C(=O)C3N2NC(=O)OC(C)(C)C)c2ccccc12", "note": "(stereo unspecified)", "composite z-score": 0.0185}
{"smiles": "OCC1C=C(/C=C/c2ccccc2)CN1Cc1ccccc1Br", "note": "(stereo unspecified)", "composite z-score": 0.0339}
{"smiles": "CN1C(=O)C2C=CC(C(O)c3ccc(F)cc3)N(N(c3ccccc3)c3ccccc3)C2C1=O", "note": "(stereo unspecified)", "composite z-score": -0.0234}
{"smiles": "CC(=CC1CCCCC1)[C@@H](NC(=O)c1cccnc1)c1ccc(-c2ccccc2)cc1", "composite z-score": -0.222}
{"smiles": "CCN(CC)c1ccc(N2CC=CC34O[C@@H]5C=CCOC(=O)[C@@H]5[C@H]3C(=O)N(CCCCCCO)[C@@H]4C2=O)cc1", "note": "(stereo partly specified)", "composite z-score": -0.0987}
{"smiles": "C=C(CCCC)/C(=C/C[C@H](OC(=O)c1ccncc1)c1ccc(OCCO)cc1)c1cc(C(=O)OC)ccc1OC", "composite z-score": 0.689}
{"smiles": "COCCOC(=O)N1C(=O)[C@@]2(c3cc(C#CC4(O)CCCCCC4)ccc31)[C@H](c1ccccc1OCCO)N1[C@H](c3ccccc3)[C@H](c3ccccc3)OC(=O)[C@H]1[C@@H]2C(=O)N1CCc2cc(OC)c(OC)cc2C1", "composite z-score": 0.0092}
